Test results: PubChem BioAssay AID686978 (National Center for Advancing Translational Sciences (NCATS), 2013)
In all, about 420,000 compounds went through this assay and about 64,000 (15%) were called active. Not shown: some 27% with an inconclusive outcome. The call rests on the fitted dose curve; in most records, active means well fitted inhibition curve with a large enough effect; inconclusive means small, poorly fitted or top-dose-only effect; inactive means flat fitted curve, though single readings scatter. Only a sample is shown. A call without a number means that no potency is given here.

assay: qHTS for Inhibitors of human tyrosyl-DNA phosphodiesterase 1 (TDP1): qHTS in cells in absence of CPT; details: DT40 Tdp1-/- hTDP1 cells, no CPT, ATP luminescence, 48 h; activity change, negative = growth inhibition: at 46.2 µM (top of the series); further: nearly all actives have a fitted effect of over 55% in size
Procedure, shortened: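 Chicken DT40 Tdp1-/- cells stably complemented with human TDP1 were seeded at 400 cells/well with DMSO in place of 20 nM camptothecin. After compound pinning, cells grew at least 48 hr at 37 °C; viability read by CellTiter-Glo luminescence.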
Potency means the concentration at half of the fitted maximal effect.

Compound | Potency
O=c1c(CCc2ccccc2)nc2cncnc2n1C1CC1 | inactive
Cc1nnc(SCc2cccc(Cl)c2)n(N)c1=O | inactive
O=C(Nc1ccccc1N1CCOCC1)c1ccncc1 | inactive
O=C(Nc1cccc2c1CCCC2)c1ccc(F)cc1 | inactive
Cn1c(CC(=O)Nc2ccc(F)cc2)nnc1SCC(=O)NC1CCCCC1 | inactive
C[C@H]1COC(=O)[C@H](CC(=O)OC(C)(C)C)C/C=C\C[C@@H](CC(=O)N[C@H](CO)Cc2ccccc2)C(=O)N1 | 14.6 µM (active)
COc1cccc(/C=N/Nc2ccc(S(=O)(=O)Nc3ccccc3C(=O)O)cc2[N+](=O)[O-])c1O | inactive
COc1ccc(NC(=O)c2cc(-c3cc(OC)c(OC)c(OC)c3)nc3ccccc23)c(OC)c1 | 8.2 µM (active)
Cc1cc(Cl)ccc1C(=O)C1CCCN(C(=O)c2ccc3c(c2)OCO3)C1 (stereo not given) | 8.2 µM (active)
CC(=O)C1=C(O)C(=O)N(c2ccc(Br)cc2)C1c1ccc([N+](=O)[O-])cc1 (stereo not given) | inactive
Cn1c2ccccc2c(=O)c2c(=O)n(Cc3ccco3)c(COc3ccccc3)nc21 | 14.6 µM (active)
COC(=O)Cc1ccc(OCC(=O)NC2CCCC2)cc1 | inactive
O=C(Nc1nc2ccc([N+](=O)[O-])cc2s1)c1ccc(S(=O)(=O)N2CCCc3ccccc32)cc1 | 4.11 µM (active)
COc1cc(OC)cc(-c2nc(=S)n3ccsc3n2)c1 | inactive
CN(C)c1ccc(C=NCCc2ccc(S(N)(=O)=O)cc2)cc1 | inactive
COCC(=O)Nc1cc(C(=O)OC)cc(C(=O)OC)c1 | inactive
O=C(Cc1ccccc1)Nc1ccc(C(=O)Nc2ccccc2C(=O)O)cc1 | inactive
COc1ccc(Cn2c(-c3ccc(Cl)cc3)c[n+]3ccccc23)cc1 | 1.16 µM (active)
COc1cc(C2C(C(=O)Nc3ccc(F)cc3)=C(C)Nc3nc(CCCO)nn32)cc(OC)c1OC (stereo not given) | inactive
CCCCSc1ncnc2c1sc1nc(N3CCOCC3)c3c(c12)CCCC3 | inactive
CCn1c(COc2cccc(OC)c2)nnc1SCC(=O)N1CCOCC1 | inactive
Oc1ccc2ccccc2c1N=Nc1nccs1 | 0.651 µM (active)
Cc1nn2cc(-c3ccc(Cl)cc3)cnc2c1Br | inactive
CCOc1ccc2cc(C#N)c(SCC(=O)OC)nc2c1 | inactive
COc1ccc(C2c3ccc(O)cc3Oc3ncn(CCCO)c(=N)c32)cc1OC (stereo not given) | inactive
CCOC(CNC(=O)C1CCN(S(=O)(=O)c2ccc3nc4c(c(C(=O)O)c3c2)CC(C)CC4)CC1)OCC (stereo not given) | inactive
Cc1ccc(S(=O)(=O)c2c(N)n(C)c3nc4ccccc4nc23)cc1 | 13 µM (active)

Compound | Potency
CC(C)C(C(=O)NC1CCCCC1)N(CC1CCCO1)C(=O)CNS(=O)(=O)c1ccc(F)cc1 (stereo not given) | inactive
CC(N)=NCc1cccc(CN)c1 | inactive
CC(C)c1ccc(OCC(O)Cn2cnc3ccccc32)cc1 (stereo not given) | 14.6 µM (active)
Cc1ccc2nc(CN3CCN(S(=O)(=O)c4ccc(C)c(C)c4)CC3)oc2c1 | inactive
O=C1CSC(c2cccc(F)c2)N1c1ccccc1F (stereo not given) | inactive
CCCc1nc2scc(-c3ccc(C)cc3)c2c(=O)n1N | 18.4 µM (active)
COc1ccc(/C=N/NC(=O)c2cc(-c3cccc(C)c3)nc3ccccc23)cc1O | 2.31 µM (active)
CCOc1ccc(NC(=O)C(CC(C)C)N2Cc3ccccc3C2=O)cc1 (stereo not given) | inactive
CC(=O)c1cc2c(cc1N)OCO2 | inactive
C[C@@H](NC(=O)OC(C)(C)C)c1nnc(S(=O)(=O)Cc2ccccc2)o1 | 1.03 µM (active)
CCOC(=O)C=Cc1ccc(C(=O)OCC)[nH]1 | 8.2 µM (active)
CCOC(=O)N1CCN(C(=O)CSc2nnc(-c3c[nH]c4ccccc34)n2CCOC)CC1 | 20.6 µM (active)
CC(C)[C@@H](C(=O)O)N(Cc1cccc(CN([C@H](C(=O)O)C(C)C)S(C)(=O)=O)c1)S(C)(=O)=O | inactive
COc1ccc(S(=O)(=O)N2CCC(C(=O)NCCC(=O)Nc3ccccc3OC)CC2)cc1 | inactive
CCCn1nc(C(=O)NNC(=O)CSCC(=O)Nc2cc(C)on2)c2ccccc2c1=O | inactive
CN(C)c1cccc(C(=O)N2CCC(n3nccc3NC(=O)C3CCOC3)CC2)c1 (stereo not given) | inactive
CN(C)S(=O)(=O)c1cccc(-c2nn(-c3ccccc3)cc2/C=C2\SC(=S)N(CC(=O)O)C2=O)c1 | inactive
Cc1cc(NC(=O)COC(=O)/C=C/c2ccc(C)o2)no1 | inactive
COc1ccccc1N1CCN(Cc2nnnn2CCc2ccccc2)CC1 | inactive
CC1C(=O)Nc2ccc(S(=O)(=O)N3CCN(c4ccccc4F)CC3)cc2NC1=O (stereo not given) | 20.6 µM (active)
Cc1ccc(S(=O)(=O)n2cccc2CO)cc1 | inactive
NC(=S)N/N=C/c1coc2cc(Cl)ccc2c1=O | inactive
CCCC(=O)Nc1ccc(C(=O)N/N=C/c2ccc[nH]2)cc1 | inactive
COc1ccc(OC)c(C2N(c3ccccn3)C(=O)C3CCCN32)c1 (stereo not given) | inactive
O=C(c1ccco1)N1CCN(C(=S)Nc2cc(F)cc(F)c2)CC1 | inactive
Cc1ccc(S(=O)(=O)c2nnn3c2nc(N2CCN(c4ccccc4F)CC2)c2cc(Cl)ccc23)cc1C | inactive
CCOc1cc(CO)ccc1OCC(=O)N1CCCCC1 | inactive

Compound | Potency
C[C@]12C=CC(=O)C=C1CC[C@@H]1[C@@H]2C(=O)C[C@@]2(C)[C@H]1CC[C@]2(O)C(=O)CO | inactive
Cc1[nH]c2ccccc2c1C(=O)CN1CCCC(C)C1 (stereo not given) | inactive
CC(C)(C)C(=O)CSc1nc2ccccc2o1 | inactive
O=C(CN1CCN(S(=O)(=O)/C=C/c2ccccc2)CC1)Nc1ccc(N2CCOCC2)cc1 | inactive
COC(=O)CN1C(=O)C(O)=C(C(C)=O)C1c1ccc([N+](=O)[O-])cc1 (stereo not given) | inactive
COc1cc(=O)n2c(c1C(=O)NC(C)c1ccco1)CCN(C(=O)c1cn3ccc(C)cc3n1)CC2 (stereo not given) | inactive
COc1ccc(SCc2noc(C(=O)NCC3CCCO3)c2C(=O)O)cc1 (stereo not given) | inactive
COc1ccc(NC(=O)c2sc3nc[nH]c(=O)c3c2C)cc1 | inactive
O=C1CCCCN1CCCC(=O)N1CCCC(Nc2ccc(F)cc2)C1 (stereo not given) | inactive
O=C(COC(=O)CC1CC2CCC1C2)NC(=O)NC1CCCC1 (stereo not given) | inactive
CCCCCN1CC(O)=C(c2ccccc2)C1=N | inactive
O=S(=O)(NCCS(=O)(=O)N1CCN(c2ccccc2)CC1)c1ccc(Cl)cc1 | inactive
CC1(C)C(=O)C2(CCCCC2)C(=O)OC1c1cccs1 (stereo not given) | inactive
COC(=O)c1ccc(CSc2nncn2C)cc1 | inactive
O=C(c1cnccn1)N1CCN(S(=O)(=O)c2cccc(Cl)c2)CC1 | inactive
Cc1ccc(Cl)cc1NC(=O)CN1CCN(S(=O)(=O)N2CCOCC2)CC1 | inactive
C=CCOC(=O)c1ccccc1C(=O)OCC=C | inactive
Nc1ccc(/C=C/c2ccnc3ccccc23)c([N+](=O)[O-])c1 | 10 µM (active)
O=C(CSCc1ccccc1Cl)NNC(=O)c1ccccc1 | inactive
Cc1cc(C)cc(C(=O)N2CCN=C2SCc2ccc([N+](=O)[O-])cc2)c1 | inactive
COc1ccccc1CNC(=O)c1ccc(NC(=O)N2CC(C)Sc3ccccc32)cc1 (stereo not given) | 23.1 µM (active)
O=C(CCN1C(=O)c2ccccc2C1=O)NCCCn1ccnc1 | inactive
C=CCn1c(SCC(=O)NCCCO)nc2sc3c(c2c1=O)CCC3 | inactive
CC1Cc2cc(S(=O)(=O)CCC(=O)Nc3ccc(F)c(Cl)c3)ccc2N1C(=O)C1CC1 (stereo not given) | 10.3 µM (active)
COc1ccc(N(CC(=O)N2CCCCCC2)S(=O)(=O)c2ccccc2)cc1 | inactive
O=C(CSc1nnc(-c2ccccc2)o1)N1CCOCC1 | inactive
Cc1ccc(S(=O)(=O)N2C[C@@H]3CCCC[C@@H]3[C@@H](C)[C@H]2c2cn(Cc3ccccc3)c3ccc(F)cc23)cc1 | 6.51 µM (active)

Compound | Potency
COc1ccc(Nc2cc(C)nc(-n3nc(C)cc3C)n2)cc1 | 0.184 µM (active)
CC(C)CN(C(=O)Cn1c(=O)cnc2ccccc21)C1CCS(=O)(=O)C1 (stereo not given) | inactive
Cc1ccc(C2SCC(=O)N2c2ccccc2)cc1 (stereo not given) | inactive
COCC1CCCN(Cc2ccc3c(c2)CN(C(=O)c2ccnn2C)CCO3)C1 (stereo not given) | inactive
CN(Cc1ccccc1)c1ccc(-c2nc(-c3ccccc3)no2)cc1[N+](=O)[O-] | inactive
C[C@H](NC(=O)c1[nH]cnc1C(=O)Nc1nccs1)c1ccccc1 | inactive
O=S(=O)(c1ccc(Cl)cc1)c1nc(-c2ccco2)oc1N1CCCCC1 | 23.1 µM (active)
COCCCNC(=O)Cn1cc(/C=C(\C#N)C(=O)N2CCN(c3ccccc3)CC2)c2ccccc21 | inactive
O=C(NCc1cccnc1)C(=O)Nc1nc(-c2ccccc2)cs1 | inactive
O=[N+]([O-])c1cccc(/C=N/Nc2ncc(Br)cn2)c1 | inactive
COc1ccc(C2CC(c3cccs3)=NN2C(=O)CSc2nncs2)cc1OC (stereo not given) | inactive
Cc1ccc(C(=O)Nc2ccc(C(=O)O)cc2)cc1S(=O)(=O)Nc1ccccc1 | inactive
CC(=O)N1CCOc2ccc(S(=O)(=O)N3CCC(C(=O)Nc4ccccc4F)CC3)cc21 | inactive
O=C(CC1NCCNC1=O)Nc1cc(Cl)cc(Cl)c1 (stereo not given) | inactive
CCCNC(=O)CN(Cc1ccccc1F)S(=O)(=O)c1ccc(C)cc1 | inactive
Brc1ccc(-c2nnc(-c3ccccc3)o2)o1 | inactive
CCOC(=O)N1CCC(=NNC(N)=O)CC1 | inactive
Cc1ccc(-c2cc(N)on2)cc1 | inactive
COc1cc(OC)cc(C(=O)N[C@H](C(=O)OCC(=O)NC(C)c2ccccc2)C(C)C)c1 (stereo not given in full) | inactive
CCN(CC)CCn1c(=S)[nH]c2ncccc2c1=O | inactive
NC(=O)CC[C@@H]1NC(=O)[C@H](CO)NC(=O)c2cc([N+](=O)[O-])cc(I)c2NCC[C@@H](C(N)=O)NC1=O | inactive
CC(=O)NC1CC2CCCC(C1)N2CC(=O)Nc1ccccc1 (stereo not given) | inactive
CC1CCN(CCCn2c(SCC(=O)NC3CCCC3)nc3ccccc3c2=O)CC1 | inactive
NC(=O)N1CCCC1C(=O)Nc1ccc(Cl)c(Cl)c1 (stereo not given) | inactive
